# Data: PubChem BioAssay (NCI)
# The panel holds about 79,000 compounds, 15% with a hit somewhere; the sample as a whole holds those more often. Unmarked numbers belong to inactive results. Active and inactive are the calls of the source. No stated cut-off is given here; in the data, active means growth inhibition above about 70%; inactive means the rest.
# Columns and labels:
# [1] = NCI Yeast Anticancer Drug Screen. Data for the rad50 strain (AID 155);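 further: 0% = growth of vehicle-only cultures of the same strain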; settings: S. cerevisiae rad50 strain growth inhibition; at 50.0 µM; stronger effect = higher value
# Summary of the method: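 Vehicle-treated cultures provide the reference for the growth inhibition reported for compound-exposed, repair-deficient yeast.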
# [2] = NCI Yeast Anticancer Drug Screen. Data for the mec2-1 strain (AID 157); settings: S. cerevisiae mec2-1 strain, at 50.0 µM, stronger effect = higher value
# Summary of the method: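 Compounds were applied to mec2-1 yeast cells. Their growth was then compared with that of vehicle-treated cultures to give growth inhibition.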
# [3] = NCI Yeast Anticancer Drug Screen. Data for the sgs1 mgt1 strain (AID 161);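 further: 0% = growth of cultures given vehicle only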; settings: S. cerevisiae sgs1 mgt1 strain, at 50.0 µM, stronger effect = higher value
# Summary of the method: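 Compounds are added to genetically altered yeast, and growth is compared with cultures given vehicle alone to give percent inhibition.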
# [4] = NCI Yeast Anticancer Drug Screen. Data for the cln2 rad14 strain (AID 165);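 further: 0% = growth equal to vehicle treated cultures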; settings: S. cerevisiae cln2 rad14 strain, at 50.0 µM, stronger effect = higher value
# Summary of the method: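 Strain: cln2 rad14 yeast, altered in cell cycle control and DNA damage repair. Read-out: growth inhibition vs vehicle.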
# [5] = NCI Yeast Anticancer Drug Screen. Data for the bub3 strain (AID 167); settings: S. cerevisiae bub3 mutant strain, at 50.0 µM, stronger effect = higher value
# Summary of the method: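 Mutant yeast screening strain plus compound; vehicle-treated cultures serve as the 0% inhibition reference.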
# [6] = NCI Yeast Anticancer Drug Screen. Data for the mlh1 rad18 strain (AID 175); settings: S. cerevisiae mlh1 rad18 strain growth inhibition; at 50.0 µM; stronger effect = higher value
# Summary of the method: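 A repair-deficient yeast strain is exposed to test compound, and growth is scored relative to vehicle-treated controls.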
SMILES,growth inhibition [1],growth inhibition [2],growth inhibition [3],growth inhibition [4],growth inhibition [5],growth inhibition [6]
CCOC(=O)c1c(C)c2c(n1Cc1ccccc1)CCCC2=O,15.5%,11.4%,38.5%,12.7%,23.9%,19.4%
O=C(O)C1CCCN1Cc1ccc2c(c1)OCO2 (stereo unspecified),-5.1%,-19.6%,-34%,-3.5%,-40.8%,-36.8%
CCN(CC)C(=O)CCC(=O)O,0.4%,-13.3%,-14.7%,3.3%,0.55%,24.7%
Cn1ncc2c(Nc3cc(Cl)ccc3Cl)ncnc21,-3.05%,-1.9%,4.35%,-52.8%,3.7%,-1.95%
COC(=O)/C=C/CCOS(C)(=O)=O,9.6%,-35%,0.55%,-39%,-3.25%,16.5%
CN(C)CCNc1cccc2oc3ccc(O)cc3c(=O)c12,8.2%,-4.95%,9.55%,-2.3%,-4.95%,7.4%
COc1cc(-c2ccc(N=C=O)c(OC)c2)ccc1N=C=O,-4%,-27.4%,9.8%,-5.7%,29.9%,-8.15%
CCOC(=O)/C(Cc1cc(=O)n(C)c2ccccc12)=N\Nc1ccccc1,2.85%,-12.2%,2.6%,-4.6%,10.6%,-6.75%
OCC1C=Cc2ccccc21 (stereo unspecified),-3.8%,0.65%,-0.6%,2.15%,14.5%,-2.4%
O=c1ccn(/C=C\c2nc3ccccc3[nH]c2=O)c(=S)[nH]1,-37.8%,-27.3%,-35.9%,13.7%,-17.5%,-40.4%
CN(C(=O)C1C2c3ccccc3C(c3ccccc32)C1C(=O)N(C)c1ccccc1)c1ccccc1 (stereo unspecified),29.4%,1.3%,22.4%,-39%,1.1%,21.9%
COc1cc(N(CCC#N)CCC#N)ccc1/C(N=Nc1ccccc1)=N/NC(=O)c1cc(Br)ccc1O,31.4%,37.1%,44.2%,3.3%,35.9%,21.4%
CCN(CC)c1ccc(/C=N\N(C)C)cc1,0.2%,-13.2%,-4.8%,-48.1%,-1.65%,-6.55%
Nc1ccc(C2NC=CN2)cc1,-12.1%,-7.65%,-0.7%,29.8%,-3.15%,-1.65%
C=CCC(CC=C)(C(=O)Nc1ccc2nc(C)cc(N)c2c1)C(=O)Nc1ccc2nc(C)cc(N)c2c1,2.05%,24.7%,22.1%,20.1%,12.4%,-10.1%
O=S1c2ccccc2N=C(c2cccc3ccccc23)CC1c1cccc2ccccc12 (stereo unspecified),56.4%,38.8%,52.5%,23.8%,58.1%,41%
O=C(N/N=C/c1ccc(Cl)cc1)c1ccccc1NC(=O)C1CC1,-3.85%,-14.2%,28%,-23.6%,11.8%,33.2%
N=C(N)c1cccc(NC(=O)CCc2ccccc2)c1,-7.3%,-14.6%,-17.8%,-29.1%,0.95%,1.9%
COC(=O)C1CCC(=O)N1CN(C(C)=O)c1ccccc1 (stereo unspecified),10.1%,8.6%,-14.1%,9%,-5.8%,-30.6%
CCOC(=O)C(=O)NC12CC3CC(CC(C3)C1)C2,-16.9%,-17.6%,1.5%,-4.45%,24.8%,-8.3%
CC(C)=CC1C(COCc2cc3c(cc2Br)OCO3)C1(C)C (stereo unspecified),-12.3%,-9.45%,3%,-34.2%,-7.05%,-3.95%

SMILES,growth inhibition [1],growth inhibition [2],growth inhibition [3],growth inhibition [4],growth inhibition [5],growth inhibition [6]
Cc1cccc(NC(=O)OCCOC(=O)Nc2cccc(C)n2)n1,-15.1%,-11.6%,-19.4%,-9.25%,-11.1%,-1.15%
O=c1oc2ccccc2c(O)c1Cc1cccc(Cc2c(O)c3ccccc3oc2=O)c1,11.9%,5.05%,4.9%,9.3%,-11.3%,5%
CS(=O)c1nsc(S(C)=O)c1C#N (stereo unspecified),1.05%,-9.7%,-1.5%,-35.6%,-9.95%,-10.6%
COCC12CCC(OC)C34C5CC6(O)C(OC)CC(OC(C)=O)(C5C6OC(=O)c5ccccc5)C(C(OC)C13)C4N(C)C2 (stereo unspecified),-24.5%,-23.8%,-26.5%,-8.9%,-1.45%,-77.5%
CCOC(=O)C(NC(=O)c1ccccc1)(Nc1ccc(S(=O)(=O)Nc2ncccn2)cc1)C(F)(F)F (stereo unspecified),1.1%,-17.4%,-16.8%,-4.55%,-12.7%,16.9%
CC1=C[P+](c2ccccc2)(c2ccccc2)c2ccccc2O1,58%,57.6%,66.8%,34.6%,72.3% (active),63.1%
CCC(=O)/C=C/c1cc(OC)c(OC)c(OC)c1,7.15%,-24.9%,-4.4%,-36.9%,-9.1%,2.4%
CC(C)c1ccc2c(c1)CCC1C(C)(C)[C@@H](O)CC[C@]21C (stereo partly specified),-15.3%,-40.1%,-23.2%,19.4%,-32.6%,-22.3%
Cc1ccc(S(=O)(=O)NC(=O)N(Cc2ccccc2)C(C)(C)C)cc1,3.4%,20.4%,16.1%,-0.15%,14.2%,16.9%
O=C1CCC(N2C(=O)C3C4CCC(CC4)C3C2=O)C(=O)N1 (stereo unspecified),2.75%,-12.9%,-14.9%,-1.65%,-2.65%,-16.2%
CCCCCCCC(=O)NS(=O)(=O)c1ccccc1,31.7%,20.7%,27.8%,52.2%,37.2%,39.8%
CN(C)c1ccc(C(=O)CCCN2CCC(O)(c3ccc(Cl)cc3)CC2)cc1,37.4%,14.8%,36.6%,6.4%,18.1%,21.9%
C1=C\CCCC/C=C/CC/1,1.2%,-4.75%,-13.1%,5.3%,0.75%,10.7%
CC(=O)c1ccc(N=NN2CCCC2)cc1,30.2%,8.35%,17.1%,31.4%,34.2%,2.7%
CNC(=O)OCc1c(COC(=O)NC)c(C)n(-c2ccccc2)c1C,7.75%,-14.1%,-24.2%,-0.35%,-3.95%,-24%
Cc1ccc(CNC(=S)NC2CCCCC2)cc1C,87.6% (active),96% (active),94.2% (active),83.5% (active),90% (active),96.3% (active)
Nc1ccc([N+](=O)[O-])c2ccccc12,17.1%,-8.75%,12.7%,10.8%,24.6%,12.7%
CC(=O)Oc1nnc(OC(C)=O)c2cc(N)ccc12,-13.3%,-18.3%,4.45%,-1.2%,9.9%,0.75%
Cc1cc(N)c(NC2OC(CO)C(O)C2O)cc1C (stereo unspecified),-25.1%,0.8%,4.75%,-43.1%,41.1%,19.7%
COC(=O)C1CCCCC1C(=O)OC (stereo unspecified),-11.1%,-14%,0.85%,-16.6%,-5.3%,6%
